# Article PMC7862700, “An all-to-all approach to the identification of sequence-specific readers for epigenetic DNA modifications on cytosine”
# Assays:
# Assay in all cases: DAPPL (digital affinity profiling via proximity ligation, sequencing); 10 mM Tris-HCl pH 7.5, 50 mM NaCl, 1 mM DTT, 4% glycerol, room temperature, 30 min; GST-TFs on glutathione beads, 16-mer random dsDNA library, 0.1% formaldehyde crosslink after washing; high values mean tight binding
# [1] = target: T1, FLI1 (Homo sapiens, UniProt Q01543 1-452); conditions: protein: recombinant; tags: N-terminal GST; dsDNA, one strand shown
# T1 sequence: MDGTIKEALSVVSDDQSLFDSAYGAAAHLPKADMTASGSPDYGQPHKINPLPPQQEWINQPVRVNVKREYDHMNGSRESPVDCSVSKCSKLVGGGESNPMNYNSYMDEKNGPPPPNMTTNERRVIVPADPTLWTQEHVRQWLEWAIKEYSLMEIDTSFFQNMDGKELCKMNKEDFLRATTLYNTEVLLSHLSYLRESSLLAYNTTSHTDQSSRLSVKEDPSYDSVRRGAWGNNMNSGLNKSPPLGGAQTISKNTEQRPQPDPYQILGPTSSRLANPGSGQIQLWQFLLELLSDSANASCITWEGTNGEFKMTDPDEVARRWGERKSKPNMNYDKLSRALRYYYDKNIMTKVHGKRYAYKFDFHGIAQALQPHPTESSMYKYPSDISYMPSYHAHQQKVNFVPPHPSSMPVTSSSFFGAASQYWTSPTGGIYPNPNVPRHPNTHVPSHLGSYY
# Method in brief: (§1)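 In yeast, human transcription factors were expressed with a GST fusion, then pulled down on glutathione beads and given DNA barcodes. Pooled with a tag-only sample, they were exposed to 200 nmole of a 16-mer random double-stranded DNA library (Tris/NaCl/DTT/glycerol buffer, room temperature, 30 min), washed, crosslinked with 0.1% formaldehyde, proximity-ligated using BsaI/T4 ligase for 1 h at 37 °C, PCR-amplified and read on an Illumina NextSeq500. Each hexamer's frequency of reads for a factor, divided by the matching frequency for the tag-only sample, gives the binding signal.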
# [2] = target: T2, ELK1 (Homo sapiens, UniProt P19419 1-428); conditions: protein: recombinant; tags: N-terminal GST; dsDNA, one strand shown
# T2 sequence: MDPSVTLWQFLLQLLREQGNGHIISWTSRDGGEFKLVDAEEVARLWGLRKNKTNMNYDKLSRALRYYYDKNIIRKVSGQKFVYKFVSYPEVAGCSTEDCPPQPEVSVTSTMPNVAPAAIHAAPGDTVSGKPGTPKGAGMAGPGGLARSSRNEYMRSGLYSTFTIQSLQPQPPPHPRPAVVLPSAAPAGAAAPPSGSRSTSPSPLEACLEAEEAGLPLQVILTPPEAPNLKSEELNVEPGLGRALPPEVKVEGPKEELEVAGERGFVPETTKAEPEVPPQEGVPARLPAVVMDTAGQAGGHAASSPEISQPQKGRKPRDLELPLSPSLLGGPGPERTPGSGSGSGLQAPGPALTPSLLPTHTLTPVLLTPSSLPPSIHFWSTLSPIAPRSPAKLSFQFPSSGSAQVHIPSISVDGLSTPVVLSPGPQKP
# Method in brief: as §1
# [3] = target: T3, GABPA (Homo sapiens, UniProt Q06546 1-454); conditions: protein: recombinant; tags: N-terminal GST; dsDNA, one strand shown
# T3 sequence: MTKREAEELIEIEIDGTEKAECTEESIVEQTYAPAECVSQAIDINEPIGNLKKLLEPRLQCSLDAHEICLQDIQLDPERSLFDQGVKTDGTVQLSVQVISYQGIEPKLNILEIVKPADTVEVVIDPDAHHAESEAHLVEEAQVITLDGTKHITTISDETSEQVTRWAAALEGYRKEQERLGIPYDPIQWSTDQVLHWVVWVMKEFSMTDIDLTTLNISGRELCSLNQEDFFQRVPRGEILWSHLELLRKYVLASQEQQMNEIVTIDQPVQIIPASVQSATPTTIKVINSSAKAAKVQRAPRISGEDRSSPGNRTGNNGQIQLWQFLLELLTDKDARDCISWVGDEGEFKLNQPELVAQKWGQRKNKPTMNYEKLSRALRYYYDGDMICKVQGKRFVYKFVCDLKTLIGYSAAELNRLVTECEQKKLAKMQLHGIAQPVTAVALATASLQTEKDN
# Method in brief: as §1
# [4] = target: T4, ERG (Homo sapiens, UniProt P11308 1-479); conditions: protein: recombinant; tags: N-terminal GST; dsDNA, one strand shown
# T4 sequence: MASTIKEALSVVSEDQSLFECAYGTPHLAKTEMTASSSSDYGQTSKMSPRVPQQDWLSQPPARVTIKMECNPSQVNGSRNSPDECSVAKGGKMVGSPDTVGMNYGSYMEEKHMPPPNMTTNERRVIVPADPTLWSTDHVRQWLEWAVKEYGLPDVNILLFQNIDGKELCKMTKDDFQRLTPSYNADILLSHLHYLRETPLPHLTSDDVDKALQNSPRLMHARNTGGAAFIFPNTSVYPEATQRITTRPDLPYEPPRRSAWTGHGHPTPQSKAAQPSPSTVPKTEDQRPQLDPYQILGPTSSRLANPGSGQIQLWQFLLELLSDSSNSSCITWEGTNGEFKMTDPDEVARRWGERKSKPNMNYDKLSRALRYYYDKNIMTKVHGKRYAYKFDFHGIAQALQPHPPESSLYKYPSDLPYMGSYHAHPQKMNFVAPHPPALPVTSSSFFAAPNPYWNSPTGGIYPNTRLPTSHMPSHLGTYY
# Method in brief: as §1
# [5] = target: ELF1 (Homo sapiens, UniProt P32519 1-619); conditions: protein: recombinant; tags: N-terminal GST; dsDNA, one strand shown
# Method in brief: as §1
# [6] = target: T5, EHF (Homo sapiens, UniProt Q9NZC4 1-300); conditions: protein: recombinant; tags: N-terminal GST; dsDNA, one strand shown
# T5 sequence: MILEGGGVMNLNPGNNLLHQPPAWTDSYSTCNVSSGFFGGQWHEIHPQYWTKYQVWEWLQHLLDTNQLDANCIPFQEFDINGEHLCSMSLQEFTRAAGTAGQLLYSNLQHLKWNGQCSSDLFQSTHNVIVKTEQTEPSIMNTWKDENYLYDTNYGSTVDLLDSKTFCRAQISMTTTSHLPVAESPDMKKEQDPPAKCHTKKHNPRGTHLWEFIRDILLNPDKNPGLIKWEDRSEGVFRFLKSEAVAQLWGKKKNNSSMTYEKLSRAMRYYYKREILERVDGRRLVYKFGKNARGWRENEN
# Method in brief: as §1
# [7] = target: SPI1 (Homo sapiens, UniProt P17947 1-270); conditions: protein: recombinant; tags: N-terminal GST; dsDNA, one strand shown
# Method in brief: as §1
# [8] = target: SPIB (Homo sapiens, UniProt Q01892 1-262); conditions: protein: recombinant; tags: N-terminal GST; dsDNA, one strand shown
# Method in brief: as §1
# [9] = target: T6, ELK3 (Homo sapiens, UniProt P41970 1-407); conditions: protein: recombinant; tags: N-terminal GST; dsDNA, one strand shown
# T6 sequence: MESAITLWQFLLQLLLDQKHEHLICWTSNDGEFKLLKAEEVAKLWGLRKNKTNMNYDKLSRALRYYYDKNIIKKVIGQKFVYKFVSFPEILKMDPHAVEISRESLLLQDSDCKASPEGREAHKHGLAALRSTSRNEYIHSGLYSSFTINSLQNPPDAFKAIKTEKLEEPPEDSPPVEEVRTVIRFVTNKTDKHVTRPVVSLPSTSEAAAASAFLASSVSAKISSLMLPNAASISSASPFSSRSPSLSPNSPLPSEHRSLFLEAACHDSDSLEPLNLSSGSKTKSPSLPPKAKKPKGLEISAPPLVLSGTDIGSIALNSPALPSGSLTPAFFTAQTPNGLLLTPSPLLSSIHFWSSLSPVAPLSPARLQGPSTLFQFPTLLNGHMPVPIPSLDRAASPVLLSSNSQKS
# Method in brief: as §1
# [10] = target: T7, FEV (Homo sapiens, UniProt Q99581 1-238); conditions: protein: recombinant; tags: N-terminal GST; dsDNA, one strand shown
# T7 sequence: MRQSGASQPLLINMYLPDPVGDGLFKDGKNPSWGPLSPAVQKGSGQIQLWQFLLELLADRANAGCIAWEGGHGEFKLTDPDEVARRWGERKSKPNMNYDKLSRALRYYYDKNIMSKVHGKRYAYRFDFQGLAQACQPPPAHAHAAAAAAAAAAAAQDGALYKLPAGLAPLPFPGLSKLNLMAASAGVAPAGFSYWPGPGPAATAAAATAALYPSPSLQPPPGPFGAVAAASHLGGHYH
# Method in brief: as §1
# [11] = target: ETV5 (Homo sapiens, UniProt P41161 1-510); conditions: protein: recombinant; tags: N-terminal GST; dsDNA, one strand shown
# Method in brief: as §1
# [12] = target: HSF1 (Homo sapiens, UniProt Q00613 1-529); conditions: protein: recombinant; tags: N-terminal GST; chain copies: 3; dsDNA, one strand shown
# Method in brief: as §1
# [13] = target: T8, SPIC (Homo sapiens, UniProt Q8N5J4 1-248); conditions: protein: recombinant; tags: N-terminal GST; dsDNA, one strand shown
# T8 sequence: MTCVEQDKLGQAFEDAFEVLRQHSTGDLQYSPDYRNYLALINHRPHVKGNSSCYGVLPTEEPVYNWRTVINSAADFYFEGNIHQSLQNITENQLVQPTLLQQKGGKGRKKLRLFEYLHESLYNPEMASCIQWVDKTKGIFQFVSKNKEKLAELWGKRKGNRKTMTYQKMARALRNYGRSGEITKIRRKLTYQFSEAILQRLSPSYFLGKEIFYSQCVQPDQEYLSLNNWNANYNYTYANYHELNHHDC
# Method in brief: as §1
# [14] = target: ELF4 (Homo sapiens, UniProt Q99607 1-663); conditions: protein: recombinant; tags: N-terminal GST; dsDNA, one strand shown
# Method in brief: as §1
# [15] = target: T9, ELK4 (Homo sapiens, UniProt P28324-2 1-405); conditions: protein: recombinant; tags: N-terminal GST; dsDNA, one strand shown
# T9 sequence: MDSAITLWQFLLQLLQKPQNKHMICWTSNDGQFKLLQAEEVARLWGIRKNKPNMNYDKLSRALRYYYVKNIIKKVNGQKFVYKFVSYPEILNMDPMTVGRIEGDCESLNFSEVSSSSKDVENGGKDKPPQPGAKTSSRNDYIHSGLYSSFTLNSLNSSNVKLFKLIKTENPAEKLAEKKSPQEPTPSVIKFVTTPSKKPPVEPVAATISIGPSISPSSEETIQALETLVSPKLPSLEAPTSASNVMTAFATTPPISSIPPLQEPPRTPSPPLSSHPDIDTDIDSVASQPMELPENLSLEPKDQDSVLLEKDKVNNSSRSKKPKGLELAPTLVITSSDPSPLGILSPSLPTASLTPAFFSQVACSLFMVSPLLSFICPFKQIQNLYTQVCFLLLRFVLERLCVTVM
# Method in brief: as §1
# [16] = target: T10, ETV2 (Homo sapiens, UniProt O00321 1-342); conditions: protein: recombinant; tags: N-terminal GST; dsDNA, one strand shown
# T10 sequence: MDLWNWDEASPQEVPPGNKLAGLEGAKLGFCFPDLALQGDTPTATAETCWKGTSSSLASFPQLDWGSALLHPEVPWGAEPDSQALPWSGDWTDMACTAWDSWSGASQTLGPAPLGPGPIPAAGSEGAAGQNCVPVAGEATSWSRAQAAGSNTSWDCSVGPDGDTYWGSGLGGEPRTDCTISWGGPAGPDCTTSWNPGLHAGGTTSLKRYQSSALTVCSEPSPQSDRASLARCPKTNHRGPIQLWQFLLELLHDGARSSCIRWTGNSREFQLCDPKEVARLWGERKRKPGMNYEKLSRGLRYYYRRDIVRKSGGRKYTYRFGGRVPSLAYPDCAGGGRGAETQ
# Method in brief: as §1
# [17] = target: T11, ELF3 (Homo sapiens, UniProt P78545 1-371); conditions: protein: recombinant; tags: N-terminal GST; dsDNA, one strand shown
# T11 sequence: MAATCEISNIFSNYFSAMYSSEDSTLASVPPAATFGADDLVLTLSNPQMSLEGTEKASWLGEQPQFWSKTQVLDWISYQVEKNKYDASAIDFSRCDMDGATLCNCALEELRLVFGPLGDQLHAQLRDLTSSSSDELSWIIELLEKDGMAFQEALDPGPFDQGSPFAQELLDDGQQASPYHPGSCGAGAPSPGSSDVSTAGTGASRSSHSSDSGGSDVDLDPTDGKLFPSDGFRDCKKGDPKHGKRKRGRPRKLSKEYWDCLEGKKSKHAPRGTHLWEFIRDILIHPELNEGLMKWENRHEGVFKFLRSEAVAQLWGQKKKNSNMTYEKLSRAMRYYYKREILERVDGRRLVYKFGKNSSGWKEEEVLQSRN
# Method in brief: as §1
# [18] = target: CRX (Homo sapiens, UniProt O43186 1-299); conditions: protein: recombinant; tags: N-terminal GST; dsDNA, one strand shown
# Method in brief: as §1
# [19] = target: ETV1 (Homo sapiens, UniProt P50549 1-477); conditions: protein: recombinant; tags: N-terminal GST; dsDNA, one strand shown
# Method in brief: as §1
# ETV5, sequence (P41161 whole entry): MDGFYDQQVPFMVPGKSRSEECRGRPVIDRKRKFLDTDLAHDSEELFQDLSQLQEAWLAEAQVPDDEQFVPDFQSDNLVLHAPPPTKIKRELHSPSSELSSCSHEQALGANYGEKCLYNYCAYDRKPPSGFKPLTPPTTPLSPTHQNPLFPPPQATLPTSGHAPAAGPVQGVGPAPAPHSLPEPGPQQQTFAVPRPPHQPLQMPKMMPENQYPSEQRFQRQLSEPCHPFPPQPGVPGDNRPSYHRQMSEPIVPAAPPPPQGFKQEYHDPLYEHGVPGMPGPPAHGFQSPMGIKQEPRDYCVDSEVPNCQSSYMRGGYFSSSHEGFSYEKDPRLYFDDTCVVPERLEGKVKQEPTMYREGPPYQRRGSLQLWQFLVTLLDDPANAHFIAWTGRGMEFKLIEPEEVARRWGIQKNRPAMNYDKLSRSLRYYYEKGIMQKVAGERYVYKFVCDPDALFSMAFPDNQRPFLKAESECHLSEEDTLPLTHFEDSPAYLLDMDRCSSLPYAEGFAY
# CRX, sequence (O43186 whole entry): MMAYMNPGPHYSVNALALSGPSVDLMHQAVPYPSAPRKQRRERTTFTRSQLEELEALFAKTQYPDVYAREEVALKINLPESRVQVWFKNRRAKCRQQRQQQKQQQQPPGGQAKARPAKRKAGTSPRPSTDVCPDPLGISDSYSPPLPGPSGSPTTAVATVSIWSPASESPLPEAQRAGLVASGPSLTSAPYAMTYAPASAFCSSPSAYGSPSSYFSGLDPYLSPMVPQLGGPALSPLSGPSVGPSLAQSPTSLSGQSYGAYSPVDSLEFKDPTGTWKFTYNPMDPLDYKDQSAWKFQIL
# ELF4, sequence (Q99607 whole entry): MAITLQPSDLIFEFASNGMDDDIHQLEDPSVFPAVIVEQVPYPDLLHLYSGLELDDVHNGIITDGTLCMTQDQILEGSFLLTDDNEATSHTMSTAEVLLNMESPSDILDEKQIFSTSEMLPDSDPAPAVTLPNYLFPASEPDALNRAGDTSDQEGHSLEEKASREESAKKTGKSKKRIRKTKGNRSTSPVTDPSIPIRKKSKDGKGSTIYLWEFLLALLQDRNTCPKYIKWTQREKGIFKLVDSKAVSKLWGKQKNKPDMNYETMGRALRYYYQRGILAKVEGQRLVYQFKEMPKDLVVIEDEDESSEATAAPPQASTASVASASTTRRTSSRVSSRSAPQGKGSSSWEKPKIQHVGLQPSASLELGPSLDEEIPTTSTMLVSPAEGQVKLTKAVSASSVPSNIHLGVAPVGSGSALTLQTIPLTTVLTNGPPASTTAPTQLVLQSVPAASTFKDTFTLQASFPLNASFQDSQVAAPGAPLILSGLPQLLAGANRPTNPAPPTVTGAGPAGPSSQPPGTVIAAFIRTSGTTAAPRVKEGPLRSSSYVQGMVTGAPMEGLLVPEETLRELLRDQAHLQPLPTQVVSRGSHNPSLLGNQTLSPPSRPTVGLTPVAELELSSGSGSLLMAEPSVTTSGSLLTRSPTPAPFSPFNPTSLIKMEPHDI
# ETV1, sequence (P50549 whole entry): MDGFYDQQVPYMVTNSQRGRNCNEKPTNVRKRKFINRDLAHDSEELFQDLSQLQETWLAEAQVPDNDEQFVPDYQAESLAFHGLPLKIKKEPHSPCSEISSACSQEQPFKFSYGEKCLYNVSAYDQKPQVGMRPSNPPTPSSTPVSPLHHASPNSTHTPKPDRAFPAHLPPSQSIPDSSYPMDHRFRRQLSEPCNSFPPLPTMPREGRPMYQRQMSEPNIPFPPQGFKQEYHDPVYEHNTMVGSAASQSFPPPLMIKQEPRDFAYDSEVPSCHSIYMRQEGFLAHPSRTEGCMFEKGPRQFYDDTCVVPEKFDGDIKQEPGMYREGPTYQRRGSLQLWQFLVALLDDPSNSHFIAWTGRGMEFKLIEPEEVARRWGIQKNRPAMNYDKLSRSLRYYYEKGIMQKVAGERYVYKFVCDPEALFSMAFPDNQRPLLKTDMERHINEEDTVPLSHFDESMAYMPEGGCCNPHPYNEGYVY
# SPIB, sequence (Q01892 whole entry): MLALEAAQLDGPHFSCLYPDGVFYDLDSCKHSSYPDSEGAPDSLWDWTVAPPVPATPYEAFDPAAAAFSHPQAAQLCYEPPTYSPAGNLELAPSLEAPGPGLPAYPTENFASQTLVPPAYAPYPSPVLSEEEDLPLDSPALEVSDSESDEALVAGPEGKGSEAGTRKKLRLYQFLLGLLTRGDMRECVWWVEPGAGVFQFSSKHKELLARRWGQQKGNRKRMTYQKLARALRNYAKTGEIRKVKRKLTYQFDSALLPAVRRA
# ELF1, sequence (P32519 whole entry): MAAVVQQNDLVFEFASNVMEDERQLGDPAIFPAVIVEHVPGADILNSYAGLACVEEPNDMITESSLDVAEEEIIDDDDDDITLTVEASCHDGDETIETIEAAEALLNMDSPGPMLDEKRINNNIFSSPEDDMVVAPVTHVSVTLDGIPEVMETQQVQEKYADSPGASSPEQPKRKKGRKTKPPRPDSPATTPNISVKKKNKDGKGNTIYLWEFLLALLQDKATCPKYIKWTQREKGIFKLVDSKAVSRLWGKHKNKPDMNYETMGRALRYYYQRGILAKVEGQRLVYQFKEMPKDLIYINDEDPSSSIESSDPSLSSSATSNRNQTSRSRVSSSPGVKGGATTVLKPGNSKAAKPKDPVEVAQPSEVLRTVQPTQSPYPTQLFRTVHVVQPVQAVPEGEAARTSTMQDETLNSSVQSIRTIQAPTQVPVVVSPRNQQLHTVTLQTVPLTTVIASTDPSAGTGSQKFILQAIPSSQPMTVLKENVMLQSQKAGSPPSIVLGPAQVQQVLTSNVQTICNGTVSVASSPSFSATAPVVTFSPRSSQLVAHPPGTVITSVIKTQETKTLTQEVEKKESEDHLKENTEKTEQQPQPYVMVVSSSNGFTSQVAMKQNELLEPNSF
# HSF1, sequence (Q00613 whole entry): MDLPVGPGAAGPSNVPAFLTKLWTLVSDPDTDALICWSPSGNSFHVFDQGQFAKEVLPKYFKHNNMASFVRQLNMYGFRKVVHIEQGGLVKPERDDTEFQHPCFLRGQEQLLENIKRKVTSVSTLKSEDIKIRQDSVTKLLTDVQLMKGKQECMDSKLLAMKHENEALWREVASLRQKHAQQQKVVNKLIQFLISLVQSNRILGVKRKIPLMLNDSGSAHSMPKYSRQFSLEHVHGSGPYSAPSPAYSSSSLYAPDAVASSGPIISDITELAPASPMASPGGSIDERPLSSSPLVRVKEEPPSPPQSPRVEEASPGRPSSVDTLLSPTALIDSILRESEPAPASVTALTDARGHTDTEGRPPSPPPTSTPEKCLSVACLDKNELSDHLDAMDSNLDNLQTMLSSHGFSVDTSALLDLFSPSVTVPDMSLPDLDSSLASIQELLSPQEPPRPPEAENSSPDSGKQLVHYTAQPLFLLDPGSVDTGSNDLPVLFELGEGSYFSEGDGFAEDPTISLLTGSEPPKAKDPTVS
sequence,measurement,setting,value
TAATTG,binding signal,[1],"1.38 fold enrichment (6-mer frequency, TF over GST control)"
same,binding signal,[2],"1.43 fold enrichment (6-mer frequency, TF over GST control)"
same,binding signal,[3],"1.38 fold enrichment (6-mer frequency, TF over GST control)"
same,binding signal,[4],"1.27 fold enrichment (6-mer frequency, TF over GST control)"
same,binding signal,[5],"1.3 fold enrichment (6-mer frequency, TF over GST control)"
same,binding signal,[6],"1.37 fold enrichment (6-mer frequency, TF over GST control)"
same,binding signal,[7],"1.47 fold enrichment (6-mer frequency, TF over GST control)"
same,binding signal,[8],"1.37 fold enrichment (6-mer frequency, TF over GST control)"
same,binding signal,[9],"1.5 fold enrichment (6-mer frequency, TF over GST control)"
same,binding signal,[10],"1.32 fold enrichment (6-mer frequency, TF over GST control)"
same,binding signal,[11],"1.4 fold enrichment (6-mer frequency, TF over GST control)"
same,binding signal,[12],"1.42 fold enrichment (6-mer frequency, TF over GST control)"
same,binding signal,[13],"1.31 fold enrichment (6-mer frequency, TF over GST control)"
same,binding signal,[14],"1.36 fold enrichment (6-mer frequency, TF over GST control)"
same,binding signal,[15],"1.35 fold enrichment (6-mer frequency, TF over GST control)"
same,binding signal,[16],"1.44 fold enrichment (6-mer frequency, TF over GST control)"
same,binding signal,[17],"1.49 fold enrichment (6-mer frequency, TF over GST control)"
same,binding signal,[18],"1.82 fold enrichment (6-mer frequency, TF over GST control)"
same,binding signal,[19],"1.35 fold enrichment (6-mer frequency, TF over GST control)"
